Screening results from PubChem BioAssay.
Most compounds without a hit are left out; they make up all but 8% or so of the library.
SW480 rerep = DNA re-replication induction in SW480 cells | SW480 DNA re-replication, Hoechst DNA content imaging, 48 h | Potency, µM (highest dose often 46.1 µM), for inactives: at the highest dose re-replication activation, actives largely listed as activators | hit rate 1.8% among 340,000; also: % of control where 0% means no effect; nearly all actives have a fitted effect of over 55% in size
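Hoechst fluorescence of nuclei (405 nm excitation, 500-530 nm emission) measured by plate-scanning imager after 48 hr compound exposure at 37 C; re-replication scored as increased number of nuclei with elevated intensity.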
HT1080 IDH1KD tx = toxicity to HT-1080 IDH1 knockdown cells (counter line); HT-1080 IDH1 knockdown viability, ATP luminescence, 48 h; Potency, µM (doses to about 46.1 µM), for inactives: at the highest dose activity, negative = toxicity, hits mostly cytotoxic; hit rate 2% among 360,000;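 also: 0% = DMSO wells and -100% = cell-free medium wells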
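Cytotoxicity counter-line: IDH1KD HT-1080, 48 h, CellTiter-Glo. Curves classed by r2, magnitude and activity.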
HT1080NT lethal = kills 2HG-producing HT-1080-NT fibrosarcoma cells; AID 686970; hit rate 1.6% among 360,000; Potency, µM (titrated, usually from 46.1 µM), for the others: at the top dose activity, negative = less viability, usual class: cytotoxic; HT-1080-NT fibrosarcoma viability, CellTiter-Glo ATP luminescence, 48 h;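 also: NT is the 2HG producing partner of a matched IDH1 knockdown line; 0% = DMSO-treated cells and -100% = media-only wells without cells; nearly all actives have a fitted effect of over 55% in size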
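Read-out is CellTiter-Glo luminescence after 10 minutes at room temperature, following 48 hours' compound treatment of HT-1080-NT cells (750 cells/well, RPMI, 5% FBS, 37 degrees C).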
KB-3-1 cytotox = KB-3-1 parental cell cytotoxicity. KB-3-1 viability, CellTiter-Glo ATP luminescence, 72 h. hit rate 1.4% among 400,000. AID 1347075. Potency, µM (doses to about 46.1 µM), most hits filed as cytotoxic; also: % is scaled to controls: 0 for no effect and ±100 for the full control effect; nearly all actives have a fitted effect of over 60% in size
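Here the drug-naive KB-3-1 line serves as comparator for MDR sub-line selectivity; cells received compound titrations, 72 h at 37 °C, then CellTiter-Glo readout.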
MCF10A rereplic = inducers of DNA re-replication in MCF 10A breast cells; MCF 10A DNA re-replication, Hoechst nuclear intensity, 48 h; Potency, µM (top dose mostly 46.1 µM), inactives show at the top dose activity, positive = re-replication, hits mostly activators; hit rate 2.9% among 350,000; AID 624296; also: % of control where 0% means no effect; nearly all actives have a fitted effect of over 50% in size
KB-V1 MDR tox = KB-V1 MDR subline cytotoxicity; Potency, µM (highest dose often 46.1 µM), actives largely listed as cytotoxic; KB-V1 MDR cells viability, CellTiter-Glo, 72 h; AID 1347076; hit rate 3.4% among 400,000; also: % is scaled to controls: 0 for no effect and ±100 for the full control effect; nearly all actives have a fitted effect of over 60% in size
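Cytotoxicity toward P-gp-expressing KB-V1 cells was determined as loss of CellTiter-Glo luminescence after 72 h at 37 degrees C. Compounds were tested in quantitative HTS format across a concentration range, with curves fitted to normalized data.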
* = called active by the depositor; i = inactive; ? = inconclusive; . = no result given; ! = not confirmed by another sample; [ ] = another dose, or the depositor's remark. Calls follow the shape of the dose curve; as a rule, active = well fitted curve in the direction sought with a large enough effect; inconclusive = small, poorly fitted or top-dose-only effect, or another doubt; inactive = no such curve, though single readings can be large; an effect the other way counts as inactive or inconclusive. Potency is read from the fitted curve at half-maximal effect.

SMILES	SW480 rerep	HT1080 IDH1KD tx	HT1080NT lethal	KB-3-1 cytotox	MCF10A rereplic	KB-V1 MDR tox
CCOc1ccc(Nc2c3ccccc3nc3ccccc23)cc1	4.6µM*	12µM*	16µM*	5.2µM*	3.3µM*	?
O=C1CN(C(=O)c2c(F)cccc2Cl)C(c2ccc(F)cc2)c2cc(Br)ccc2N1 (stereo not drawn)	.	.	.	i	.	i
CCN(C(=O)c1cc2c(=O)oc3ccc(C)cc3c2s1)c1ccccc1C	.	.	.	i	.	i
Cc1nc2oc3c(NCc4ccccn4)ncnc3c2c2c1COC(C)(C)C2	3%	1%	-3%	?	5%	2.1µM*
COc1ccc(N2CCN(C(=O)c3cc(-c4ccc(F)cc4)[nH]c3C)CC2)cc1	-32%	-12%	-14%	i	26%	i
CSc1nc2ccc(Nc3nc(N4CCOCC4)nc(N4CCOCC4)n3)cc2s1	16µM*	?	?	?	?	18µM*
CCOC(=O)/C=c1\s/c(=C\c2ccc(C#N)cc2)c(=O)n1CC(=O)NCc1ccco1	6%	5%	7%	i	?	i
CCOC(=O)Cc1ccc(NC(=O)NCc2c(-n3cccc3)sc3c2CCCC3)cc1	.	.	.	i	.	i
CC(=O)C1=C(O)C(=O)N(c2ccc(Br)cn2)C1c1ccccc1[N+](=O)[O-] (stereo not drawn)	-13%	-3%	?	i	12%	i
COc1ccc(NC(=O)c2ccc3c(c2)nnn3C2CCCC2)cc1Cl	.	.	.	i	.	i
Cc1ccc(S(=O)(=O)N2CCC(=O)N(C(COCc3ccc(Cl)c(Cl)c3)Cc3ccccc3)CC2)cc1 (stereo not drawn)	-36%	1%	-3%	i	23µM*	i
COC(=O)Nc1ccc(S(=O)(=O)N2CCCCC2)cc1	-3%	-24%	-25%	?	7%	8.2µM*
CC(C)c1ccc(S(=O)(=O)c2cn(CC(=O)Nc3ccc(F)cc3)c3ccccc3c2=O)cc1	.	.	.	i	.	?
CNC(=O)C1CCN(Cc2cc3ccccc3n2Cc2cccc(C)c2)CC1	.	.	.	i	.	i
CC(C)CCNC(=O)c1cnn2c(C(F)(F)F)cc(-c3ccco3)nc12	0%	?	1%	?	-10%	11µM*
Cc1ccc(NC(=O)c2ccc(NCCc3ccccc3)c([N+](=O)[O-])c2)cc1F	4%	4%	-2%	?	18µM*	i
Cc1cc(C(=O)N2CC=C(c3ccccc3)CC2)c2ccccc2n1	1.3µM*	1.6µM*	?	?	?	1.5µM*
COc1cc(O)c2c(=O)cc(-c3ccccc3)oc2c1	21%	1%	-5%	i	?	i
CCOC(=O)c1sc(NC(=O)c2ccncc2)c(C#N)c1C	-4%	-1%	?	4.1µM*	-24%	2.6µM*
CCC(=O)N1c2ccccc2CC1C(=O)NCCN1CCN(c2cccc(C)c2C)CC1 (stereo not drawn)	.	.	.	i	.	i
O=C(C[N+]1(CC(O)c2ccccc2)CCOCC1)c1ccccc1 (stereo not drawn)	.	.	.	i	.	i
Cc1cc(=O)n2nc(N3CCC(C(=O)Nc4ccc(C)c(Cl)c4)CC3)sc2n1	.	.	.	i	.	i
CCOC(=O)[C@]12CCCC=C1N(Cc1cccc3ccccc13)C(=O)[C@H](CC(=O)NCc1cccs1)C2	.	?	?	?	.	16µM*
CCOc1cccc2sc(N(CCCN(C)C)C(=O)c3ccc(C(=O)c4ccccc4)cc3)nc12	?	?	26µM*	i	5%	i
CCOc1ccccc1-c1cc(C(=O)N/N=C/c2cccnc2)c2ccccc2n1	5%	-18%	-26%	i	17%	i
SMILES	SW480 rerep	HT1080 IDH1KD tx	HT1080NT lethal	KB-3-1 cytotox	MCF10A rereplic	KB-V1 MDR tox
CC/C(=C/c1ccccc1OC)c1cc(-c2ccccc2)cc2oc3ccccc3c12	.	.	.	i	.	i
Cc1cccc(N2CCN(Cc3ccc([N+](=O)[O-])o3)CC2)c1C	?	-11%	0%	i	-3%	i
COc1ccccc1N1C(=NC(=O)CCc2ccccc2)SC2CS(=O)(=O)CC21 (stereo not drawn)	0%	-12%	-1%	i	-2%	i
Cc1ccc(NC(=O)Nc2cc3c(cc2N2CCCCC2)n(C)c(=O)n3C)cc1Cl	.	.	.	i	.	i
COc1cc(OC)cc(C(=O)Nc2ccc3nc(N4CCCCC4)cc(C)c3c2)c1	.	.	.	i	.	i
CCOC(=O)NC(C(Cl)(Cl)Cl)S(=O)(=O)c1ccccc1 (stereo not drawn)	?	?	?	i	?	i
COC(=O)Nc1ccc(S(=O)(=O)N2CCCc3cccc(O)c32)cc1	26µM*	?	?	?	13µM*	?
COc1nc(Nc2nc3ccccc3c(=O)[nH]2)nc2ccc(C)cc12	4.6µM*	1.3µM*	1.3µM*	?	?	?
COCCNC(=O)CCn1c(=O)c2cc(OC)c(OC)cc2n(CC(=O)Nc2ccccc2OC)c1=O	.	.	.	i	.	i
Cc1c(F)cccc1NS(=O)(=O)c1cccs1	.	.	.	i	.	i
Cc1cc(/C=C2\C=Cc3ccccc32)cc(C)c1[N+](=O)[O-]	.	.	.	i	.	i
O=C(Nc1nnc(SCc2ccc(F)cc2)s1)C1CC(=O)N(Cc2ccccc2)C1 (stereo not drawn)	29%	22%	4%	i	?	21µM*
O=c1[nH]cnc2c1ncn2[C@H]1C[C@H](O)[C@@H](CO)O1	.	.	.	i	.	?
Cc1ccn2cc(C34CC5CC(CC(C5)C3)C4)nc2c1	21µM*	-12%	-1%	i	?	i
Cc1cc(C)cc(C(=O)N2CCCCC2)c1	-6%	7%	0%	i	-2%	i
Cc1c(N2C(=O)/C(=C\c3ccccc3O)SC2=S)c(=O)n(-c2ccccc2)n1C	18µM*	4%	-6%	i	?	i
CCC12CN3CC(C)(CN(C1)C3c1c(C)[nH]c3ccccc13)C2=O (stereo not drawn)	.	.	.	i	.	i
NC(=O)NC(=O)COC(=O)c1ccc(Cl)c(S(=O)(=O)N(Cc2ccccc2)c2ccc(Cl)cc2)c1	20%	?	?	i	21µM*	i
CCOC(=O)C1=C(CC)Nc2ccccc2N=C1NC(=O)Nc1ccc(Cl)c(Cl)c1	?	?	?	?	6.5µM*	i
CC1Oc2ccccc2N(CC(=O)Nc2ccc3c(c2)OCO3)C1=O (stereo not drawn)	-8%	-7%	12%	i	3%	21µM*
